# Tb PFK inh-1 – qHTS Assay to Find Inhibitors of T. brucei phosphofructokinase; ATP-dependent 6-phosphofructokinase (Trypanosoma brucei brucei), O15648; T. brucei PFK, ADP-Glo luminescence; Potency, µM (titrated, usually from 57.5 µM), without a hit: at the highest dose activity, negative = inhibition, hits mostly inhibitors; actives 0.17% (n = 330,000);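 further: potency means the concentration at half of the fitted maximal effect; 0% = uninhibited 1x PFK enzyme wells and -100% = no-enzyme wells; nearly all actives have a fitted effect of over 60% in size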
#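 Luminescent ADP detection (ADP-Glo, two-step: ATP depletion then ADP-to-ATP conversion for luciferase) reported PFK activity after 45 min room-temperature reaction of 1.25 nM enzyme with 0.5 mM F6P and 0.1 mM ATP at pH 8.0.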
# PI4K2A block – qHTS for small molecular inhibitors of PI4K2A; Phosphatidylinositol 4-kinase type 2-alpha (Homo sapiens), Q9BTU6; purified PI4K2A, ADP-Glo luminescence, 1 h; stronger effect = lower value; activity change, negative = inhibition, % at 76.9 µM; actives 0.13% (n = 420,000); AID 1346378, 2018; in the data active means activity change below about -50%; inconclusive means mostly about -30% to -49%;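 further: -100% = wells without enzyme as full effect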
#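 In this quantitative HTS, ADP production by PI4K2A was quantified luminescently after 1 h at ambient temperature; 100 microM adenosine served as plate-quality control.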
# Tb PGK inh – qHTS Assay to Find Inhibitors of Phosphoglycerate Kinase | Phosphoglycerate kinase, glycosomal (Trypanosoma brucei brucei), P07378 | PGK/GAPDH coupled, Kinase-Glo luminescence, 60 min | Potency, µM (highest dose often 57.5 µM), for inactives: at the top dose activity change, negative = inhibition, actives largely listed as inhibitors | actives 0.043% (n = 380,000); further: potency means the concentration at half of the fitted maximal effect; on the % scale 0 is the no-effect control and ±100 the full control effect; nearly all actives have a fitted effect of over 60% in size
#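 Recombinant glycosomal PGK reaction used 1,3-bisphosphoglycerate generated in-well by GAPDH (100nM final) in 100mM TEA pH 7.6, 5mM MgCl2, 0.01% Tween-20. After 60 minutes at room temperature, ATP was read by Kinase-Glo Plus luminescence end-point.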
# Pin1 inh – qHTS Assay to Find Inhibitors of Pin1. actives 0.009% (n = 390,000). Pin1 FP peptide displacement, HiFluor488, 10 min. AID 504891, 2011. Potency, µM (series often up to 115 µM), without a hit: at the highest dose activity, negative = inhibition, most hits filed as inhibitors. Peptidyl-prolyl cis-trans isomerase NIMA-interacting 1 (Homo sapiens), Q13526; active means well fitted inhibition curve with a large enough effect in the polarisation, with a control signal flat, not every such curve was filed as active; inconclusive means small, poorly fitted or top-dose-only effect, or effect the other way, or a change in a side signal; inactive means no such curve, though single readings can be large or run the other way; the % refers to the polarisation; further: potency means the concentration at half of the fitted maximal effect; on the % scale 0 is the no-effect control and ±100 the full control effect
# Target sequence (Q13526 whole entry, looked up): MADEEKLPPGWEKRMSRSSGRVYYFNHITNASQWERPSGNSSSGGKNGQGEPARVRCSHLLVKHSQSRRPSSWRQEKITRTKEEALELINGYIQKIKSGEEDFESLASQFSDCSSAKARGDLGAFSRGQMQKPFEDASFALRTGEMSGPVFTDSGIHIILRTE
# PI5P4Ka inh – qHTS for Inhibitors of phosphatidylinositol 5-phosphate 4-kinase (PI5P4K). Phosphatidylinositol 5-phosphate 4-kinase type-2 alpha (Homo sapiens), P48426. PI5P4Kalpha enzyme, ADP-Glo luminescence, 60 min; stronger effect = lower value. max response, %. actives 1.2% (n = 330,000); active means max response of -50% or lower; inconclusive means between -30% and -50%; inactive means -30% or higher; further: value at the top dose of about 77 µM; on the % scale 0 is the no-effect control and ±100 the full control effect
#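 ADP-Glo luminescence end-point after a 60 min room-temperature kinase reaction. PI5P4Kalpha and substrate in HEPES pH 7.4 buffer with EGTA, 0.1% CHAPS and 5% DMSO; ATP at 5 microM final.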
# TbPFK ATP – Tb PFK orthogonal confirmatory assay using ATP depletion (Kinase-Glo Plus) as an alternative measure of Tb PFK activity: Hit Validation | shares compounds with Tb PFK inh-1 | Tb PFK enzyme, ATP depletion, Kinase-Glo Plus luminescence | actives 47% (n = 1,100) | Potency, µM (titrated, usually from 57.5 µM), without a hit: top-dose inhibition; calls by dose curve; further: potency means the concentration at half of the fitted maximal effect; nearly all actives have a fitted effect of over 60% in size
# Tb PFK inh-2 – Inhibitors of T. brucei phosphofructokinase: Hit Validation | shares compounds with Tb PFK inh-1 | purified T. brucei PFK, ADP-Glo luminescence, 45 min | actives 41% (n = 1,100) | AID 504637, 2011 | Potency, µM (doses to about 57.5 µM), without a hit: at the highest dose activity change, negative = inhibition, actives largely listed as inhibitors;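 further: potency means the concentration at half of the fitted maximal effect; plate controls were full PFK enzyme control for no effect and no enzyme control for full effect; nearly all actives have a fitted effect of over 60% in size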
# Active calls of the source: *; i = inactive; ? = inconclusive; . = no result given; [ ] = dose if it differs, or a comment. The entries come from a sample that favours hits as a whole. Unless noted, the call rests on the fitted dose curve; in most records, active means well fitted curve in the direction sought with a large enough effect; inconclusive means small, poorly fitted or top-dose-only effect, or another doubt; inactive means no such curve, though single readings can be large; an effect the other way counts as inactive or inconclusive.
SMILES,Tb PFK inh-1,PI4K2A block,Tb PGK inh,Pin1 inh,PI5P4Ka inh,TbPFK ATP,Tb PFK inh-2
O=C(C[n+]1ccn(CCCNP2(=O)C=C(c3ccccc3)OC(c3ccccc3)=C2)c1)c1ccccc1,12.4%,0.3,1.8%,-0.1%,1.4,.,.
CCSc1nnc(NC(=O)COc2ccc3ccccc3c2)s1,?,2.1,10.0%,10.8%,0.1,-32.9%,?
CN1CCc2nc3sc(C(=O)C45CC6CC(CC(C6)C4)C5)c(N)c3cc2C1,?,-12.8,-1.1%,20.3%,-6.6,-33.8%,?
O=C1c2ccccc2C2(c3ccc(Cl)cc3)NCCN12 (configuration not stated),-1.2%,8.3,6.2%,9.1%,-1.1,.,.
CC1C=CC(C)C(C(=O)O)C1C(=O)O (configuration not stated),?,-2.1,?,?,-1.1,?,?
O=[N+]([O-])c1ccc(C2CC(c3ccccc3)=Nc3ccccc3S2)cc1 (configuration not stated),?,-1.5,i,1.6%,4.5,7.0%,1.2%
COc1ccc(-n2sc3ccc(F)cc3c2=O)cc1,6.75µM*,-19.1,-6.0%,-20.9%,-86.7*,?,?
CCOC(=O)C1=C(NC(=S)NC(=O)c2ccccc2)c2ccccc2CC12CCCC2,-0.9%,2.7,9.3%,-0.3%,-1.5,.,.
O=C(NCc1cccc(Cl)c1)c1ccc2c(c1)OCO2,?,-2.4,-1.7%,-0.2%,.,23.9µM*,30.1µM*
O=S1(=O)CCN(Cc2ccc(Cl)c(C(F)(F)F)c2)CC1,?,-7.2,-2.8%,1.4%,-6.1,23.9µM*,?
CCc1nn(CC(=O)N2CCC3(CC2)OCCO3)c(=O)c2cccn12,1.4%,-3.6,-6.7%,-1.7%,3.2,.,.
CCN1CCN(C(=S)c2ccc(O)cc2)CC1,13.5µM*,-2.5,-2.4%,0.7%,?,6.75µM*,23.9µM*
Cc1ccc(C)c(-n2sc3ccc(F)cc3c2=O)c1,3.01µM*,-1.5,i,-5.2%,-84.7*,19µM*,16.9µM*
NCCOc1ccccc1Cc1ccccc1,19µM*,-9.0,i,-1.1%,12.7,?,?
O=C(NCCc1c[nH]c2ccccc12)OCCSS(=O)(=O)O,23.9µM*,-11.0,-6.7%,1.8%,-14.9,23.9µM*,?
CCCC[N+]1(C)C2CC(OC(=O)[C@H](CO)c3ccccc3)CC1C1OC12 (some centres not stated),.,-1.2,.,.,.,.,.
O=C(O)c1ccccc1NS(=O)(=O)c1cccc(-n2sc3ccccc3c2=O)c1,2.39µM*,-17.6,-3.0%,5.3%,-96.7*,12µM*,23.9µM*
CC(CS(=O)(=O)c1ccc2c(c1)NC(=O)CS2)C(=O)NCc1ccccc1Cl (configuration not stated),13.5µM*,0.8,7.94µM*,?,?,1.69µM*,1.9µM*
CCN1CCN(C(=S)c2ccc(Br)cc2)CC1,?,2.6,i,-6.4%,.,10.7µM*,26.9µM*
O=C(Cc1ccc(F)cc1)Nc1ccc(S(=O)(=O)N2CCCC2)cc1,16.9µM*,-0.5,-11.6%,-19.2%,3.7,?,?

# High-throughput results as filed in PubChem.
